An excerpt weighted towards active compounds, which were near 2.3% of everything screened.
A549 tox-1: counter-screen for Nrf2 inhibitors: cytotoxicity in A549 cells; Potency, µM (highest dose often 46 µM), for the others: at the top dose activity change, negative = cytotoxicity, most hits filed as inhibitors; 390,000 tested, 0.16% active; A549 ARE-Fluc cells, CellTiter-Fluor viability, 18-24 h; also: % is scaled to controls: 0 for no effect and ±100 for the full control effect
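A549 ARE-Fluc cells in 5% FBS OPTI-MEM, 5000 cells/well, rested 2 h then exposed to compounds in concentration-response for 18-24 h at 37 °C. Viability by CellTiter-Fluor fluorescence (Ex 405/Em 525) after 30 min; luciferase luminescence (BugLite, 15 min, RT) read afterwards.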
Nrf2 activator: activates Nrf2 signaling; 410,000 tested, 0.31% active; Potency, µM (doses to about 46.1 µM), without a hit: at the top dose activation, hits mostly activators; AREc32 ARE-luciferase reporter (MCF7-derived line), luminescence, 24 h; also: % of control where 0% means no effect; nearly all actives have a fitted effect of over 65% in size
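AREc32 cells carrying an ARE-driven firefly luciferase, 1000 cells/well in OPTI-MEM with 5% FBS, dosed after overnight attachment and incubated 24 hr at 37 deg C. Steady-Glo luminescence read after 30 min at RT.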
Rango complex inh: inhibitors of Rango-importin beta complex formation | Potency, µM (doses to about 92.2 µM), without a hit: at the highest dose inhibition of complex formation | 340,000 tested, 0.031% active | Rango CFP/YFP FRET sensor + importin beta, 45 min | Q14974; calls by dose curve;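 also: 0% = DMSO wells and 100% = buffer wells lacking importin beta; nearly all actives have a fitted effect of over 15% in size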
Target sequence (Q14974 whole entry, looked up): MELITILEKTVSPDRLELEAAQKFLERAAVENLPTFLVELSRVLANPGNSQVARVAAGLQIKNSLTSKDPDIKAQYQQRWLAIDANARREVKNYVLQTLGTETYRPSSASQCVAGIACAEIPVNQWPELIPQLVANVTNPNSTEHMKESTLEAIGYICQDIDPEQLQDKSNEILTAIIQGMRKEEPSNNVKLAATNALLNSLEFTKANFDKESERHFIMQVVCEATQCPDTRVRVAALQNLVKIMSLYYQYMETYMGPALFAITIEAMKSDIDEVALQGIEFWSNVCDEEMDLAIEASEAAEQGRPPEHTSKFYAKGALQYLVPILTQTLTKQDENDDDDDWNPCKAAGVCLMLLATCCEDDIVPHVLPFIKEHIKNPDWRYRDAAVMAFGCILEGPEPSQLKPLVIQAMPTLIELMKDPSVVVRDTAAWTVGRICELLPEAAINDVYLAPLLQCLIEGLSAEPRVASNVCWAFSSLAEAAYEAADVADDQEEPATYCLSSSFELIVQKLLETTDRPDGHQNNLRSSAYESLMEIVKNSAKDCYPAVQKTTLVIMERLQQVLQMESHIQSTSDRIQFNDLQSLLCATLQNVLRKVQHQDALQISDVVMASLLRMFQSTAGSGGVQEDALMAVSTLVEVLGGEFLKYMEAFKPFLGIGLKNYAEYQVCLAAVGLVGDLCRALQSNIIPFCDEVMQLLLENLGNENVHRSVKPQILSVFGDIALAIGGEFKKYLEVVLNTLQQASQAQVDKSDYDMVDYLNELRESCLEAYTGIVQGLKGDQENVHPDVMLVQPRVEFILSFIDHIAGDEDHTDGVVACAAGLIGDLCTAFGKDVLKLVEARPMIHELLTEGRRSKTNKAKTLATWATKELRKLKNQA
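Inhibition scored from the CFP 486 nm/YFP 530 nm FRET ratio 45 min after adding 0.125 microM importin beta to 50 nM Rango biosensor preincubated 5 min with compound (room temperature, PBS with DTT, Tween-20, BSA). No-importin wells as positive control.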
Nrf2 inh: inhibitors of Nrf2 signaling. A549 ARE-Fluc reporter, luciferase luminescence, 18-24 h. Potency, µM (top dose mostly 46 µM), for the others: top-dose activity change, negative = inhibition, actives largely listed as inhibitors. 360,000 tested, 2.1% active. AID 504444; also: % is scaled to controls: 0 for no effect and ±100 for the full control effect; nearly all actives have a fitted effect of over 60% in size
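Nrf2 function is reported as luminescence of an ARE-controlled luciferase in A549 cells. Compounds were tested at several concentrations, and a CellTiter-Fluor read on the same wells flagged cytotoxicity.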
Rango release inh: inhibition of RanGTP-driven Rango-importin beta dissociation | O95149+P62826 | Biochemical FRET Rango-importin beta, RanGTP-induced dissociation | Potency, µM (top dose mostly 46.1 µM), without a hit: top-dose activity change, negative = inhibition | 340,000 tested, 0.071% active | AID 540253; calls by dose curve; also: % of control where 0% means no effect; nearly all actives have a fitted effect of over 45% in size
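FRET read at 45 min, room temperature: inhibitors block the CFP/YFP signal rise when RanGTP (0.6 uM Ran, 2 mM GTP, 0.2 uM RCC1) frees Rango (0.1 uM) from importin beta (0.25 uM). Pre-read after 5 min compound exposure flags interference.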
FLuc enzyme inh: counter-screen for Nrf2 inhibitors: firefly luciferase enzyme inhibition. shares compounds with Nrf2 inh. purified firefly luciferase, luminescence inhibition. Potency, µM (doses to about 57.5 µM), without a hit: at the highest dose activity change, negative = inhibition, hits mostly inhibitors. 1,400 tested, 4% active. AID 720522; also: % is scaled to controls: 0 for no effect and ±100 for the full control effect; nearly all actives have a fitted effect of over 65% in size
A549 tox-2: toxic to A549 ARE-Fluc cells in Nrf2 counterscreen | AID 720523 | A549 ARE-Fluc cells, cytotoxicity counterscreen | 1,400 tested, 2% active | Potency, µM (titrated, usually from 46.1 µM), inactives show top-dose activity change, negative = cytotoxicity, most hits filed as inhibitors | shares compounds with Nrf2 inh;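 also: cells exposed to compounds for 18 to 24 hours; % is scaled to controls: 0 for no effect and ±100 for the full control effect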
ARE-Fluc inh: confirmation of Nrf2 inhibitors in A549 ARE reporter cells; 1,400 tested, 74% active; shares compounds with Nrf2 inh; Potency, µM (top dose mostly 46.1 µM), inactives show at the highest dose activity change, negative = inhibition, hits mostly inhibitors; A549 ARE-firefly luciferase reporter, luminescence; also: % is scaled to controls: 0 for no effect and ±100 for the full control effect; nearly all actives have a fitted effect of over 65% in size
The depositor's hits bear a star; ? = inconclusive; . = not tested or not shown. Unless noted, calls follow the shape of the dose curve; as a rule, active = well fitted curve in the direction sought with a large enough effect; inconclusive = small, poorly fitted or top-dose-only effect, or another doubt; inactive = no such curve, though single readings can be large; an effect the other way counts as inactive or inconclusive. Potency is read from the fitted curve at half-maximal effect.

SMILES	A549 tox-1	Nrf2 activator	Rango complex inh	Nrf2 inh	Rango release inh	FLuc enzyme inh	A549 tox-2	ARE-Fluc inh
CC(C)NS(=O)(=O)c1ccc(OCC(=O)Nc2ccc(F)cc2F)cc1	2%	0%	0%	-27%	2%	.	.	.
CCOC(=O)CSc1nc2ccccc2c(=O)n1Cc1ccco1	?	10%	0%	4%	1%	.	.	.
CSc1ccc(C2c3c(oc4ccc(F)cc4c3=O)C(=O)N2c2ccc(C)cn2)cc1 (centres undefined)	-2%	4%	.	27%	.	.	.	.
CCOC(=O)c1cnc2ccc(OCC)cc2c1NCCc1ccc(OC)c(OC)c1	-17%	-2%	.	3.7µM*	.	-16%	?	13µM*
CCCOc1ccc(OC(=O)c2sc3ncn(Cc4cccc(F)c4)c(=O)c3c2C)cc1	0%	1%	.	.	.	.	.	.
CC(C)(C)n1nnnc1C(c1cccs1)N(Cc1cccnc1)Cc1ccco1 (centres undefined)	-7%	3%	2%	0%	8%	.	.	.
Cc1ccc(S(=O)(=O)NC23CC4CC(CC(C4)C2)C3)cc1	1%	-1%	0%	-15%	1%	.	.	.
COc1ccccc1C(=O)NCCC(=O)NNC(=O)c1ccccc1O	19%	0%	-3%	2%	2%	.	.	.
O=C(CCCSc1ccccc1)Nc1nc(-c2ccco2)c(-c2ccco2)s1	-18%	13%	-5%	-17%	-3%	.	.	.
COC(=O)c1c(C)oc2ccc(N(C(=O)c3ccncc3)S(=O)(=O)c3ccc(OC)cc3)cc12	?	-1%	.	0.82µM*	.	-3%	-7%	15µM*
CC(C)Cn1c(N)c(C(=O)COC(=O)/C=C/c2ccccc2)c(=O)n(C)c1=O	?	0%	-1%	6.5µM*	-10%	1%	-5%	7.3µM*
Cc1cccc(C(=O)Nc2ccnc(-c3ccncc3)n2)c1	?	0%	0%	2.6µM*	-1%	-3%	1%	-24%
Cc1cccc(N=C2NC(=O)/C(=C/C=C/c3ccco3)S2)c1C	?	?	-5%	-6%	-19%	.	.	.
Cc1cccc(C(C)C)c1NC(=O)CN1C(=O)NC2(CCc3ccccc32)C1=O (centres undefined)	-1%	0%	-1%	3%	18%	.	.	.
COc1ccc(CNc2ncnc3onc(C)c23)cc1	2%	0%	.	4.1µM*	.	-1%	1%	?
COc1ccc(NS(=O)(=O)c2ccc(N3CCOCC3)c(N)c2)cc1	-17%	-1%	2%	3.3µM*	-20%	-2%	0%	4.1µM*
CCOc1ccc(-c2c[n+]3c(n2-c2ccccc2)CCCCC3)cc1	?	0%	3%	0.92µM*	5%	1%	-16%	10µM*
COC(=O)c1ccc(OC)c(CSc2nnc(COc3cccc(C)c3)o2)c1	-14%	0%	1%	?	28%	.	.	.
CCc1ccc(S(=O)(=O)N(C(=O)c2ccncc2)c2ccc3oc(C)c(C(=O)OC)c3c2)cc1	-13%	0%	.	6.5µM*	.	-8%	-13%	10µM*
CCOc1ccc(S(=O)(=O)Nc2ccc(C(=O)N3CCCC3)cc2)cc1	2%	-1%	1%	-22%	-11%	.	.	.
CC1(C)CC2CC(C)(CN2C(=O)COC(=O)c2ccccc2C(F)(F)F)C1 (centres undefined)	-14%	0%	4%	3.7µM*	7%	0%	-1%	-24%
CC(C)n1c(CN(C)Cc2ccccc2)nc2c1c(=O)n(C)c(=O)n2C	-17%	0%	3%	0.46µM*	-19%	2%	-3%	4.1µM*
N#Cc1nc(N2CCCC2)nc(N2CCCC2)n1	-18%	-1%	0%	5.2µM*	-4%	0%	-25%	13µM*
CC(=O)c1c(C)[nH]c(C(=O)OCC(=O)Nc2ccccc2Cl)c1C	-12%	5%	0%	5.8µM*	6%	-24%	-4%	5.8µM*
CC(C)COc1ccccc1C1CC(=O)Nc2cc3c(cc21)OCO3 (centres undefined)	-17%	0%	.	8.2µM*	.	-20%	?	23µM*
SMILES	A549 tox-1	Nrf2 activator	Rango complex inh	Nrf2 inh	Rango release inh	FLuc enzyme inh	A549 tox-2	ARE-Fluc inh
COc1ccc(CN2CCc3c(c(=O)n4ncc(C(=O)N5CCN(c6ccccc6F)CC5)c4n3C)C2)cc1	-1%	1%	.	.	.	.	.	.
Cc1ccccc1/C=C/c1cccc[n+]1C	-29%	0%	-2%	1.8µM*	0%	2%	-28%	4.1µM*
C[n+]1ccccc1/C=C/c1c(F)cccc1F	?	-1%	4%	2.6µM*	-11%	1%	-30%	2.1µM*
Cc1cc(/C=C(\C#N)C(=O)Nc2ccc(Cl)cc2)c(C)n1-c1ccc(N2CCOCC2)c([N+](=O)[O-])c1	-23%	-1%	-4%	5.2µM*	0%	2%	-10%	4.6µM*
C/C(=N/NC(=O)CNC(=O)c1cccnc1)c1ccc(Cl)c(Cl)c1	3%	0%	4%	-6%	0%	.	.	.
Cc1ccccc1OCC(=O)Nc1ccccc1OCc1cc(=O)n2ccccc2n1	0%	0%	.	.	.	.	.	.
Cc1cc(C)c(S(=O)(=O)Nc2ccc(-c3ccc(N4CCCCCC4)nn3)cc2)c(C)c1	-7%	0%	.	.	.	.	.	.
CC(C)Oc1ccc(CNC(=O)c2ccc3nc(C(C)C)oc3c2)cc1	10%	3%	.	.	.	.	.	.
